Measurements reported in PubChem BioAssay AID1159580 (chemical genetic matrix, 2015).
The whole screen tested about 5,500 compounds, of which about 2,000 (36%) were called active. About 18% were inconclusive and are not listed. Cut-off read from the data, not from the text of the source: active = normalized growth mostly below about 0.91 (no sharp cut-off); inconclusive = no clear call, values can overlap the other calls; inactive = mostly above about 0.92. This is one part of the list.

Assay: chemical genetic growth profiling, strain panel (AID 1159580);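 note: tested at 20 µM; growth read once vehicle control cultures reached saturation at 30 °C; 1 = growth at the plate median or of vehicle wells; lower values mean less growth of the strain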
Settings: growth OD

Measured: normalized growth

C[N+](C)(C)CCOP(=O)([O-])OP(=O)(O)OC[C@H]1OC(n2ccc(N)nc2=O)[C@H](O)[C@@H]1O (some centres not stated)
inactive: S. cerevisiae deletion strains, locus YJR075W, strain HOC1, stronger effect = lower value 0.975 | S. cerevisiae deletion strains, locus YKL009W, strain mrt4, stronger effect = lower value 1.03 | S. cerevisiae deletion strains, locus YKL068W, stronger effect = lower value 0.991 | S. cerevisiae deletion strains, locus YKL085W, strain MDH1 (second series), stronger effect = lower value 1.02 | S. cerevisiae deletion strains, locus YKL085W, strain MDH1, stronger effect = lower value 1.02 | S. cerevisiae deletion strains, locus YKL160W, strain elf1, stronger effect = lower value 0.984 | S. cerevisiae deletion strains, locus YKL190W, strain CNB1, stronger effect = lower value 0.999 | S. cerevisiae deletion strains, locus YKR001C, strain vps1, stronger effect = lower value 1.01 | S. cerevisiae deletion strains, locus YKR026C, strain gcn3, stronger effect = lower value 0.979 | S. cerevisiae deletion strains, locus YKR091W, strain srl3, stronger effect = lower value 0.982 | S. cerevisiae deletion strains, locus YLL001W, strain dnm1, stronger effect = lower value 0.963 | S. cerevisiae deletion strains, locus YLL026W, stronger effect = lower value 0.985 | S. cerevisiae deletion strains, locus YLL041C, strain sdh2, stronger effect = lower value 0.98 | S. cerevisiae deletion strains, locus YLR027C, strain aat2, stronger effect = lower value 0.987 | S. cerevisiae deletion strains, locus YLR039C, strain RIC1, stronger effect = lower value 1.03 | S. cerevisiae deletion strains, locus YLR058C, strain SHM2, stronger effect = lower value 1 | S. cerevisiae deletion strains, locus YLR102C, strain apc9, stronger effect = lower value 1.01 | S. cerevisiae deletion strains, locus YLR113W, strain HOG1, stronger effect = lower value 0.978 | S. cerevisiae deletion strains, locus YLR221C, strain rsa3, stronger effect = lower value 1.01 | S. cerevisiae deletion strains, locus YLR258W, strain gsy2, stronger effect = lower value 0.999 | S. cerevisiae deletion strains, locus YLR262C, strain YPT6 (second series), stronger effect = lower value 0.98 | S. cerevisiae deletion strains, locus YLR262C, strain YPT6, stronger effect = lower value 0.993 | S. cerevisiae deletion strains, locus YLR268W, strain sec22, stronger effect = lower value 0.974 | S. cerevisiae deletion strains, locus YLR320W, strain mms22, stronger effect = lower value 1.01 | S. cerevisiae deletion strains, locus YLR330W, strain CHS5, stronger effect = lower value 1 | S. cerevisiae deletion strains, locus YLR342W, strain FKS1 (second series), stronger effect = lower value 1.05 | S. cerevisiae deletion strains, locus YLR342W, strain FKS1, stronger effect = lower value 0.974 | S. cerevisiae deletion strains, locus YLR357W, strain rsc2, stronger effect = lower value 0.994 | S. cerevisiae deletion strains, locus YLR370C, strain arc18, stronger effect = lower value 0.981 | S. cerevisiae deletion strains, locus YLR371W, strain rom2, stronger effect = lower value 1.01 | S. cerevisiae deletion strains, locus YLR384C, strain iki3, stronger effect = lower value 0.981 | S. cerevisiae deletion strains, locus YLR418C, strain cdc73, stronger effect = lower value 0.963 | S. cerevisiae deletion strains, locus YML016C, strain PPZ1, stronger effect = lower value 1 | S. cerevisiae deletion strains, locus YML032C, strain rad52, stronger effect = lower value 1.02 | S. cerevisiae deletion strains, locus YML120C, strain ndi1, stronger effect = lower value 0.999 | S. cerevisiae deletion strains, locus YML124C, strain tub3, stronger effect = lower value 1.01 | S. cerevisiae deletion strains, locus YMR058W, strain fet3, stronger effect = lower value 0.978 | S. cerevisiae deletion strains, locus YMR078C, strain ctf18, stronger effect = lower value 1 | S. cerevisiae deletion strains, locus YMR125W, strain sto1, stronger effect = lower value 0.994 | S. cerevisiae deletion strains, locus YMR129W, stronger effect = lower value 0.981 | S. cerevisiae deletion strains, locus YMR205C, strain PFK2, stronger effect = lower value 0.99 | S. cerevisiae deletion strains, locus YMR223W, strain ubp8, stronger effect = lower value 1.02 | S. cerevisiae deletion strains, locus YMR231W, strain pep5, stronger effect = lower value 0.989 | S. cerevisiae deletion strains, locus YMR263W, strain SAP30, stronger effect = lower value 0.983 | S. cerevisiae deletion strains, locus YMR307W, strain GAS1, stronger effect = lower value 1.04 | S. cerevisiae deletion strains, locus YNL067W, strain RPL9B, stronger effect = lower value 0.969 | S. cerevisiae deletion strains, locus YNL071W, strain lat1, stronger effect = lower value 0.991 | S. cerevisiae deletion strains, locus YNL128W, strain TEP1, stronger effect = lower value 0.943 | S. cerevisiae deletion strains, locus YNL153C, strain GIM3, stronger effect = lower value 0.985 | S. cerevisiae deletion strains, locus YNL183C, strain NPR1, stronger effect = lower value 0.964 | S. cerevisiae deletion strains, locus YNL209W, strain ssb2, stronger effect = lower value 1 | S. cerevisiae deletion strains, locus YNL233W, strain BNI4, stronger effect = lower value 0.994 | S. cerevisiae deletion strains, locus YNL248C, strain rpa49, stronger effect = lower value 1 | S. cerevisiae deletion strains, locus YNL250W, strain rad50, stronger effect = lower value 1 | S. cerevisiae deletion strains, locus YNL271C, strain bni1, stronger effect = lower value 0.995 | S. cerevisiae deletion strains, locus YNL298W, strain CLA4, stronger effect = lower value 1 | S. cerevisiae deletion strains, locus YNL307C, strain MCK1, stronger effect = lower value 1.02 | S. cerevisiae deletion strains, locus YNL322C, strain KRE1 (second series), stronger effect = lower value 0.975 | S. cerevisiae deletion strains, locus YNL322C, strain KRE1, stronger effect = lower value 0.998 | S. cerevisiae deletion strains, locus YNR049C, strain mso1, stronger effect = lower value 0.972 | S. cerevisiae deletion strains, locus YNR052C, strain pop2, stronger effect = lower value 1.02 | S. cerevisiae deletion strains, locus YOL006C, strain TOP1, stronger effect = lower value 1.04 | S. cerevisiae deletion strains, locus YOL012C, strain htz1 0.746 | S. cerevisiae deletion strains, locus YOL147C, strain pex11, stronger effect = lower value 1 | S. cerevisiae deletion strains, locus YOR001W, strain rrp6, stronger effect = lower value 0.988 | S. cerevisiae deletion strains, locus YOR061W, strain CKA2, stronger effect = lower value 1 | S. cerevisiae deletion strains, locus YOR069W, strain VPS5, stronger effect = lower value 1 | S. cerevisiae deletion strains, locus YOR070C, strain gyp1, stronger effect = lower value 0.998 | S. cerevisiae deletion strains, locus YOR080W, strain dia2, stronger effect = lower value 0.985 | S. cerevisiae deletion strains, locus YOR083W, strain WHI5, stronger effect = lower value 0.989 | S. cerevisiae deletion strains, locus YOR106W, strain vam3, stronger effect = lower value 0.982 | S. cerevisiae deletion strains, locus YOR136W, strain idh2, stronger effect = lower value 1 | S. cerevisiae deletion strains, locus YOR144C, strain elg1, stronger effect = lower value 1 | S. cerevisiae deletion strains, locus YOR184W, strain ser1, stronger effect = lower value 1.03 | S. cerevisiae deletion strains, locus YOR231W, strain MKK1, stronger effect = lower value 1 | S. cerevisiae deletion strains, locus YOR265W, strain rbl2, stronger effect = lower value 0.985 | S. cerevisiae deletion strains, locus YOR270C, strain vph1, stronger effect = lower value 0.98 | S. cerevisiae deletion strains, locus YOR290C, strain snf2, stronger effect = lower value 1.01 | S. cerevisiae deletion strains, locus YOR316C, strain cot1, stronger effect = lower value 1.01 | S. cerevisiae deletion strains, locus YPL051W, strain arl3, stronger effect = lower value 0.999 | S. cerevisiae deletion strains, locus YPL055C, strain LGE1, stronger effect = lower value 0.937 | S. cerevisiae deletion strains, locus YPL078C, strain atp4, stronger effect = lower value 0.976 | S. cerevisiae deletion strains, locus YPL106C, strain sse1, stronger effect = lower value 0.993 | S. cerevisiae deletion strains, locus YPL240C, strain hsp82, stronger effect = lower value 0.993 | S. cerevisiae deletion strains, locus YPL241C, strain CIN2, stronger effect = lower value 0.992 | S. cerevisiae deletion strains, locus YPL256C, strain CLN2, stronger effect = lower value 0.982 | S. cerevisiae deletion strains, locus YPR119W, strain clb2, stronger effect = lower value 0.993 | S. cerevisiae deletion strains, locus YPR141C, strain kar3, stronger effect = lower value 0.993 | S. cerevisiae deletion strains, locus YPR163C, strain tif3, stronger effect = lower value 1.01 | S. cerevisiae deletion strains, locus YPR167C, strain met16, stronger effect = lower value 0.992 | S. cerevisiae deletion strains, strain wtn01, stronger effect = lower value 0.987 | S. cerevisiae strains, strain wild type, stronger effect = lower value 0.972
